Assay [1] concerns Zika virus NS2B-NS3 protease (unlinked complex). The assay can be described thus: Primary screen GU Rhodamine qHTS for Zika virus inhibitors: Unlinked NS2B-NS3 protease assay (AID 1347159). Note: nearly all actives have a fitted effect of over 60% in size. To be noted: Recombinant ZIKV NS2B-NS3 protease, Rhodamine110 substrate fluorescence; series mostly up to 107 µM. Put shortly: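 Percent inhibition came from the 15-min rise in Rhodamine110 fluorescence (1.5 microM substrate, ~15% conversion), normalized to no-inhibitor and no-enzyme wells and Hill-fitted. Unlinked protease, 25 nM, pH 8.0 Tris buffer; compounds up to 114 microM, 15-min preincubation.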
For orientation: qHTS replaces the single test concentration by a dilution series.

Assay [2] relates to Zika virus NS2B-NS3 protease (linked construct). The assay can be described thus: Primary screen NINDS Rhodamine qHTS for Zika virus inhibitors (AID 1347160). Note: nearly all actives have a fitted effect of over 55% in size. As to conditions: purified NS2B-NS3 protease, Rhodamine110 substrate fluorescence; series mostly up to 57.1 µM. Summed up: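 Rhodamine110-peptide cleavage (1.5 µM substrate) by 25 nM linked NS2B-NS3 enzyme at pH 8.0 (Tris, Tween 20), after 15 min RT preincubation with compounds; 15-min fluorescence change normalized to controls and Hill-fitted.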

Results filed as inconclusive are left out. Activity calls are given as the source filed them. Calls come from the whole dose curve; as a rule, active = well fitted inhibition curve with a large enough effect; inconclusive = small, poorly fitted or top-dose-only effect; inactive = no such curve, though single readings can be large or run the other way.
Potency is the fitted concentration of half-maximal effect.

On to `C=CC(=O)Nc1ccc2ncnc(Nc3cccc(Br)c3)c2c1`, for which the Potency in assay [1] is 44.7 µM (active). In addition, the Potency result in assay [2] is “inactive”.
With `COC1C=C(C)C(O)(CO)C2(C)CCCC(C)(C)C12` (stereo unspecified), the Potency result in assay [1] and in assay [2] was “inactive” throughout.
In the case of `CC(=O)C=C=C1C(C)(C)CC(O)CC1(C)O[C@@H]1O[C@H](CO[C@H]2OC[C@](O)(CO)[C@H]2O)[C@@H](O)[C@H](O)[C@H]1O` (stereo partly specified), the Potency is 20 µM (active) in assay [1] and 11.2 µM (active) in assay [2].
Regarding `N#Cc1ccc(COc2ccc(-c3cccc4nc(NC(=O)C5CC5)nn34)cc2)cn1`, the Potency entry in assay [1] and in assay [2] was “inactive” in each case.
For the compound `COc1ccccc1S(=O)(=O)Nc1ccc2c(c1)CN(C)C(=O)N2`, the Potency result in assay [1] and in assay [2] was “inactive” throughout.
Consider `CC1=C(C(=O)Nc2cc(Cl)ccc2Cl)C(c2ccco2)C2=C(CCCC2=O)N1` (stereo unspecified), for which the Potency result in assay [1] and in assay [2] was “inactive” each time.
Take `CCO[C@H]1CN(C2CCC(O)(c3ccc4c(c3)OCO4)CC2)C[C@@H]1NC(=O)CNC(=O)c1cccc(C(F)(F)F)c1` (stereo partly specified): the Potency entry in assay [1] and in assay [2] was “inactive” each time.
For `O=C(NCCCNC(=O)c1ccc[nH]c1=O)c1cc(-c2ccccc2)on1`, the Potency result in assay [1] and in assay [2] was “inactive” throughout.
Regarding `C=C1C(=O)O[C@@H]2C[C@@]3(C)CCCC(=C)[C@]3(O)C[C@H]12`, the Potency entry in assay [1] and in assay [2] was “inactive” each time.
For the compound `Cn1cc(-c2cnn3c(N)c(Br)c([C@@H]4CCCNC4)nc23)cn1`, the Potency result in assay [1] and in assay [2] was “inactive” each time.
With `C=C1C(=O)O[C@@H]2C=C(COC(C)=O)CC/C=C(\CO)CC[C@@H]12`, the Potency entry in assay [1] and in assay [2] was “inactive” each time.
For `O=C([C@@H](Cc1cccc(C(F)(F)F)c1)NS(=O)(=O)c1cc(F)c2c(c1)CCNC2)N1CCCC1`, the Potency entry in assay [1] and in assay [2] was “inactive” each time.
In the case of `CC(C)C[C@@H]1NC(=O)[C@@H](Cc2ccccc2)NC(=O)C(CCCCCC(=O)C2CO2)NC(=O)[C@@H]2CCCCN2C1=O` (stereo partly specified), the Potency entry in assay [1] and in assay [2] was “inactive” in each case.
